Among the test systems are T-47D breast; BT-549 breast; MDA-MB-435 melanoma; SW-620 colon; MCF7 breast; HCT-116 colon; HCC-2998 colon; KM12 colon.
Holding throughout (assay): NCI-60 one-dose screen, 48 h (100 = growth as untreated, 0 = no growth, -100 = all killed)
Holding throughout (settings): 10 µM unless noted

The panel holds about 83,000 compounds, 20% with a hit somewhere; the sample as a whole holds those more often.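 Single-concentration screen, 48 h exposure, 96-well plates. Endpoint: percent growth. Below 10 = active.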 Values without a mark were called inactive. Activity calls are given as the source filed them.

Turning to `O=C(Nc1ccc2cc3ccc(NC(=O)NC4CCCCC4)cc3nc2c1)NC1CCCCC1`, the growth with T-47D breast is 81.9%; in the test on BT-549 breast, 75%; with MDA-MB-435 melanoma, 95.3%; in the test with SW-620 colon, 84.3%; in the test with MCF7 breast, 47.3%; in the test on HCT-116 colon it was 65.1%. Besides, the growth in the test on HCC-2998 colon is 101%; with KM12 colon it was 97%.

With `CN(C)C(=O)c1cc2cnc(Nc3ccc(-c4csc5c(=O)cc(N6CCOCC6)oc45)cc3)nc2n1C1CCCC1`, the growth with T-47D breast was -4.72% (active); in the test on BT-549 breast, -79.1% (active); in the test on MDA-MB-435 melanoma it was -38.7% (active); in the test with SW-620 colon, -45.6% (active); in the test with MCF7 breast it was -46.8% (active); in the test with HCT-116 colon, -29.2% (active). Moreover, the growth in the test with HCC-2998 colon is -44.6% (active); with KM12 colon it was -86.9% (active).

Turning to `COc1cc2nc(-c3ccc(C(F)(F)F)cc3)cc(OCCN3CCCC3)c2cc1OC`, the growth in the test on T-47D breast was 86.5%; with BT-549 breast it was 70.4%; with MDA-MB-435 melanoma it was 97.2%; in the test on SW-620 colon it was 91.2%; in the test with MCF7 breast it was 85.1%; in the test on HCT-116 colon it was 67.3%. Further, the growth is 82% in the test with HCC-2998 colon and 93.7% with KM12 colon.

In the case of `CN1CCN(c2ccc(NC3=C(Cl)C(=O)c4ncccc4C3=O)cc2C#N)CC1`, the growth in the test on T-47D breast was -33.3% (active); in the test with BT-549 breast, 96.3%; in the test on MDA-MB-435 melanoma it was -92.9% (active); with SW-620 colon, -75.3% (active); in the test with MCF7 breast it was -59.9% (active); with HCT-116 colon it was -56.7% (active). The growth was 96.7% in the test with HCC-2998 colon and 105% in the test with KM12 colon.

Regarding `CC(=O)OC1CCC2(C)C(CCC3C4CC=C(C(C)=O)C4(C)OC(=O)CC32)C1` (stereo not drawn), the growth is 17.4% with T-47D breast; 28.8% with BT-549 breast; 20.4% with MDA-MB-435 melanoma; -48.7% (active) in the test with SW-620 colon; 11.2% in the test on MCF7 breast; -98.9% (active) in the test with HCT-116 colon. The figures for the growth in the test on HCC-2998 colon and with KM12 colon were 73.8% and 81.6%, respectively.

For `CN(C)CCCn1c2c(c3ccc(-c4ccn[nH]4)cc3c1=O)C(=O)c1ccccc1-2`, the growth in the test with T-47D breast is 43.2%; in the test on BT-549 breast it was 56.1%; with MDA-MB-435 melanoma, 78.4%; with SW-620 colon it was 37.1%; with MCF7 breast it was 9.49% (active); in the test with HCT-116 colon it was 28.9%. Moreover, the results for the growth with HCC-2998 colon and with KM12 colon were 53.8% and 18.1%, respectively.

Take `COC(=O)Nc1nc2ccc(C(=O)c3cccc(I)c3)cc2[nH]1`: the growth with T-47D breast is 63.8%; in the test on BT-549 breast, 6.76% (active); in the test with MDA-MB-435 melanoma, -35.8% (active); in the test on SW-620 colon, 21.3%; in the test with MCF7 breast, 17.6%; with HCT-116 colon, 9.66% (active). The growth in the test on HCC-2998 colon is 18.3%; with KM12 colon, 7.58% (active).

On to `CC(C)NC(=O)N1C(=O)CCC1NNC(=O)c1ccc([N+](=O)[O-])cc1` (stereo not drawn), for which the growth is 94.9% in the test with T-47D breast; 102% in the test on BT-549 breast; 98.6% in the test with MDA-MB-435 melanoma; 112% in the test with SW-620 colon; 97.8% in the test on MCF7 breast; 95.7% with HCT-116 colon. The growth in the test with HCC-2998 colon is 98.6%; in the test with KM12 colon, 102%.

On to `CN1C(=O)N(C)[C@H]2NC(NN)=N[C@H]21`, for which the growth in the test with T-47D breast is 91.7%; in the test on BT-549 breast it was 101%; with MDA-MB-435 melanoma, 101%; in the test on SW-620 colon, 103%; with MCF7 breast, 97.8%; with HCT-116 colon it was 96.9%. Moreover, the growth in the test on HCC-2998 colon was 102%; in the test with KM12 colon, 105%.

As for `CC(=O)CCSc1ccc(OC(C)=O)cc1`, the growth in the test with T-47D breast is 91.9%; in the test with BT-549 breast, 96.5%; in the test on MDA-MB-435 melanoma, 104%; in the test on SW-620 colon it was 105%; with MCF7 breast it was 102%; with HCT-116 colon, 97%. Further, the growth with HCC-2998 colon was 89.7%; in the test with KM12 colon it was 99.9%.

Consider `O=C1NC(=S)NC(=O)C1=Cc1cn(Cc2ccccn2)c2ccccc12`, for which the growth in the test on T-47D breast is 89.8%; with BT-549 breast it was 66.8%; with MDA-MB-435 melanoma, 21.3%; in the test with SW-620 colon, 48.3%; in the test with MCF7 breast it was 34.6%; in the test on HCT-116 colon, 2.36% (active). Besides, the growth was 54.2% with HCC-2998 colon and 57.2% in the test on KM12 colon.

For `CN(C)C(C(N)=O)c1ccc(Cl)cc1` (stereo not drawn), the growth is 102% with T-47D breast; 100% with BT-549 breast; 101% in the test with MDA-MB-435 melanoma; 104% in the test with SW-620 colon; 106% in the test with MCF7 breast; 94.9% in the test with HCT-116 colon. Also, the growth in the test with HCC-2998 colon and in the test with KM12 colon was 102% throughout.

As for `O=C(NNc1nc(Cl)nc(N2CCN(C(c3ccccc3)c3ccccc3)CC2)n1)c1ccccc1`, the growth was 54.8% in the test on T-47D breast; 7.6% (active) with BT-549 breast; 58.7% in the test on MDA-MB-435 melanoma; -40.7% (active) in the test on SW-620 colon; 82.5% with MCF7 breast; -23.9% (active) in the test on HCT-116 colon. The results for the growth in the test with HCC-2998 colon and in the test on KM12 colon were -24.5% (active) and 76.9%, respectively.

As to `C=CCn1c(SCC(=O)Nc2ccc(C(=O)/C=C/c3cc(OC)c(OC)c(OC)c3)cc2)nnc1-c1cc(-c2ccc(S(C)(=O)=O)cc2)nc2ccccc12`, the growth is 85.6% in the test on T-47D breast; 79.4% with BT-549 breast; 88.6% in the test on MDA-MB-435 melanoma; 77% in the test with SW-620 colon; 50.6% in the test on MCF7 breast; 27.4% in the test on HCT-116 colon. Moreover, the growth was 111% in the test on HCC-2998 colon and 75.2% with KM12 colon.

For the compound `COc1ccc(C(=O)c2cc(C)c(OC)c(C)c2)c(OC)c1O`, the growth was 40.2% in the test with T-47D breast; 8.49% (active) in the test with BT-549 breast; -40.3% (active) with MDA-MB-435 melanoma; 22% in the test on SW-620 colon; 16.1% in the test on MCF7 breast; 1.83% (active) in the test with HCT-116 colon. Besides, the values for the growth in the test with HCC-2998 colon and in the test with KM12 colon were 16.8% and 7.53% (active), respectively.

`COC(=O)C1NC(=S)N(c2ccc(Cl)cc2)C1/C=C/c1ccccc1` (stereo not drawn): the growth with T-47D breast is 88.2%; with BT-549 breast, 93.8%; in the test with MDA-MB-435 melanoma, 85.5%; in the test with SW-620 colon it was 108%; in the test on MCF7 breast, 101%; in the test on HCT-116 colon, 95.6%. Besides, the growth in the test with HCC-2998 colon is 93.2%; in the test on KM12 colon, 96%.

The record behind these values is PubChem BioAssay (NCI).
